Holding throughout (details): concentration: 10 µM; 24 h
The test system of assay [1] is HCC1569. The assay can be described thus: cell number relative to DMSO (% of DMSO); higher = more cells (less growth inhibition / toxicity). Summed up:
(§1)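 For HCC1569 and TDF cells, compounds at 10 µM were applied for 24 h at 37 °C in triplicate in 384-well plates. Cells were fixed in 3.7% formaldehyde, stained for H1.0 and with DAPI, and imaged at ×10 over six fields per well. The endpoint, H1.0 nuclear intensity or cell number, is shown as percent of the plate control using the median of replicates. Positional effects were smoothed for HCC1569 only.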

Assay [2] relates to TDF. The assay is described as above. Summed up:
as §1

Assay [3] has as its system TDF. The assay can be described thus: H1.0 immunofluorescence intensity relative to DMSO (% of DMSO); higher = stronger H1.0 induction, active = 120 or more. The gist of the method: as §1
The test system of assay [4] is HCC1569. The assay can be described thus: H1.0 immunofluorescence intensity relative to DMSO (% of DMSO); higher = stronger H1.0 induction, active = 140 or more. Summed up: as §1

Each structure is given as a SMILES string. ± gives the standard deviation of the averaged measurements.
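For H1.0 immunofluorescence intensity relative to DMSO in this document: TDF is a line of transformed human dermal fibroblasts of mesenchymal origin.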
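For cell number relative to DMSO in this document: TDF denotes transformed human dermal fibroblasts of mesenchymal origin.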

As to `NC(CCC(=O)NC(CS)C(=O)NCC(=O)O)C(=O)O` (stereo not given) [Glutathione], the values for the cell number in the assay on HCC1569 [1] and in the assay on TDF [2] were 101 and 96.1, respectively. In addition, the H1.0 immunofluorescence intensity in the assay on TDF [3] was 91 (inactive); in the assay with HCC1569 [4], 93 (inactive).
On the same counts, the results for `CC1CNCCN1S(=O)(=O)c1cccc2cnccc12.Cl.Cl` (stereo not given) are 101, 105, 88.4 (inactive) and 83 (inactive).
On the same counts, the results for `N[C@@H](Cc1c[nH]c2ccc(O)cc12)C(=O)O` [5-Hydroxy-L-tryptophan] are 98.1, 94.8, 93 (inactive) and 116 (inactive).
For `Cc1oc(-c2ccccc2)nc1CCC(=O)c1ccc(CC2SC(=O)[N-]C2=O)cc1.[Na+]` (stereo not given), in that order: 103, 106, 96.4 (inactive) and 102 (inactive).
On to `CC(=O)C(C)=O` [2,3-Butanedione], for which the cell number in the assay with HCC1569 [1] and with TDF [2] was 103 in each case. The H1.0 immunofluorescence intensity in the assay with TDF [3] is 85.8 (inactive); with HCC1569 [4] it was 92.3 (inactive).
Take `O=S(=O)(O)C1CCNCC1` [Piperidine-4-sulphonic acid]: the cell number in the assay with HCC1569 [1] came out at 92.6; in the assay with TDF [2] it was 101. The H1.0 immunofluorescence intensity was 89 (inactive) in the assay with TDF [3] and 122 (inactive) in the assay with HCC1569 [4].
For `O=C(CCCN1CC=C(n2c(=O)[nH]c3ccccc32)CC1)c1ccc(F)cc1` [Droperidol], in that order: 107, 98.1, 91.1 (inactive) and 89.2 (inactive).
For the compound `O=C1CC(c2ccc(O)cc2)Oc2cc(O)cc(O)c21` (stereo not given) [Naringenin], the cell number in the assay with HCC1569 [1] was 99.9; in the assay on TDF [2], 110. Moreover, the H1.0 immunofluorescence intensity in the assay on TDF [3] was 90.6 (inactive); with HCC1569 [4] it was 85.4 (inactive).
On the same counts, the results for `O=C1Cc2c([nH]c3ccc(Br)cc23)-c2ccccc2N1` [Kenpaullone] are 76.3 ± 6.3, 93.1 ± 3.2, 91.6 (inactive) and 101 (inactive).
For `N=C(N)c1ccc(OCCCCCOc2ccc(C(=N)N)cc2)cc1` [Pentamidine], in that order: 101, 104, 92.3 (inactive) and 113 (inactive).

The record behind these values is the supplement of paper PMC7156485.
